Rows were chosen to be rich in hits. Some 2.9% of all compounds tested hit in one or more screens of this group.
NSD2 inh = NSD2 histone methyltransferase inhibitors, primary screen, biochemical, AlphaScreen, single concentration, set 2; AID 743445, 2014; hit rate 0.54% among 310,000; NSD2 peptide methylation, 120 min; inhibition, % at 12.5 µM; Histone-lysine N-methyltransferase NSD2 (Homo sapiens), O96028; in the data active means inhibition above about 50%
PfHsp90 yeast 2 = growth inhibition of PfHsp90-expressing yeast, primary screen, antimalarial PfHsp90 inhibitor project, S. cerevisiae, BacTiter-Glo luminescence, single point, set 2. BacTiter-Glo ATP, 48 h; yeast lacking PDR1 and PDR3 efflux regulators. inhibition, % at 9.4 µM. hit rate 0.32% among 310,000. AID 504621, 2011;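 active means every replicate shows inhibition above about 80%, whatever the replicate mean, limit read from the data; inconclusive means mean inhibition reaches the set limit but some replicate falls short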;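 further: 0% = DMSO neutral controls and 100% = 20 µM radicicol positive controls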
Wnt act = Wnt/beta-catenin pathway activators, primary screen, cell-based, plate reader, single point. Wnt/beta-catenin reporter cell assay, activator. hit rate 1.2% among 300,000. AID 743398, 2014. activation, % at 9.35 µM; in the data active means activation above about 30%, passing the limit was not always enough; inconclusive means no clear call, values can overlap the other calls;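 further: 0% = neutral control wells and 100% = positive control wells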
MITF act = activators of MITF-driven TRPM1 promoter reporter, primary screen, cell-based, SK-MEL-5, luciferase, single point; hit rate 0.75% among 300,000; activation, % at 12.5 µM; SK-MEL-5 TRPM1-promoter luciferase, 24 h; % of positive control, neutral wells = 0;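 active means mean activation of at least 80% with every replicate also reaching 80%; inconclusive means mean reaches 80% but some replicate falls short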;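 further: 0% = neutral control wells and 100% = parthenolide positive control wells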
Glyco luc inh = increase of ERlucT glycosylation luciferase signal, primary screen, N-linked glycosylation inhibitor project, D54 ERlucT cells, luminescence, set 2; D54 ERlucT glycosylation luciferase reporter, 24 h; percent of 100 nM tunicamycin response; reporter increase, % at 12.5 µM; AID 588692, 2011; hit rate 0.23% among 360,000;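 active means mean luciferase reporter signal, scaled so untreated is 0 and the glycosylation-blocking control 100, at or above a set limit in every replicate; inconclusive means mean reaches the limit but not every replicate does; inactive means mean below the limit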;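 further: luciferase carries N-glycosylation sites so blocking glycosylation raises the light; 0% = median of neutral control wells and 100% = median of 100 nM tunicamycin wells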
TRPM1 prom inh = inhibitors of MITF-dependent TRPM1 promoter reporter, primary screen, cell-based, SK-MEL-5, single point, luciferase. inhibition, % at 12.5 µM. AID 488899, 2010. hit rate 0.83% among 330,000. SK-MEL-5 TRPM1 promoter luciferase, 24 h;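 active means mean inhibition across replicates of 60% or more, whatever share of single replicates reaches that level; inconclusive means some that reach 60%, reason not given; inactive means mean inhibition across replicates below 60%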
The depositor's hits bear a star.

`Cc1ccc(N2C(=O)Nc3ccccc3C2(O)C(=O)N2CCN(c3ccccn3)CC2)cc1C` (stereo not given) gave NSD2 inh -1.7, PfHsp90 yeast 2 -9.8, Wnt act -0.6, MITF act 12.6, Glyco luc inh 29.0* and TRPM1 prom inh -13.6.
O=C(CCN1CCN(S(=O)(=O)c2ccc(F)cc2)CC1)Nc1ccccc1F was read as NSD2 inh -1.1, PfHsp90 yeast 2 3.9, Wnt act -2.9, MITF act 9.7, Glyco luc inh 0.4 and TRPM1 prom inh -8.5.
Screening CCc1nc2n(n1)C(O)c1cc([N+](=O)[O-])ccc1S2 (stereo not given) returned NSD2 inh -0.1, PfHsp90 yeast 2 4.8, Wnt act 41.7*, Glyco luc inh -0.8 and TRPM1 prom inh -4.5.
Screening Cn1ccnc1SCC(=O)c1c[nH]c2ccccc12 returned NSD2 inh -2.6, PfHsp90 yeast 2 -11.2, Wnt act 55.3*, MITF act 13.7, Glyco luc inh -2.8 and TRPM1 prom inh -9.1.
`Cn1nnnc1Sc1ncnc2scc(-c3ccc[nH]3)c12` gave Wnt act -1.0, MITF act -83.4, Glyco luc inh 9.9 and TRPM1 prom inh 84.1*.
`CN(C)CCCn1c(SCC(=O)N2c3ccccc3Sc3ccccc32)nc2ccccc2c1=O` gave NSD2 inh 9.3, PfHsp90 yeast 2 -1.7, Wnt act -3.1, MITF act -24.1, Glyco luc inh -12.5 and TRPM1 prom inh 25.8.
Screening CCOC(=O)c1cnn(-c2ccccc2)c1NC(=O)CN1CCCCC1 returned NSD2 inh 8.6, PfHsp90 yeast 2 15.5, Wnt act 40.7*, Glyco luc inh -2.2 and TRPM1 prom inh -6.7.
For Cc1ccc(C)n1-c1ccc(C(=O)Nc2ccccc2)cc1 the results were NSD2 inh -0.9, PfHsp90 yeast 2 -6.0, Wnt act 102.2*, MITF act 43.8, Glyco luc inh 8.6 and TRPM1 prom inh -39.1.
For COc1ccc(NC(=O)c2ccccc2)cc1 the results were PfHsp90 yeast 2 -4.5, Wnt act 28.1, MITF act 108.1*, Glyco luc inh -1.2 and TRPM1 prom inh -106.2.
For CCC(=O)Nc1ccc(-c2ccc(N3CCC(C)CC3)nn2)cc1 the results were NSD2 inh 1.0, PfHsp90 yeast 2 -2.1, MITF act 88.5*, Glyco luc inh -2.9 and TRPM1 prom inh -90.2.
For COc1ccccc1Nc1nnc(SCC2CCCCO2)s1 (stereo not given) the results were NSD2 inh 3.8, PfHsp90 yeast 2 36.0, Wnt act 4.4, MITF act -1.6, Glyco luc inh -13.3 and TRPM1 prom inh -5.7.
`CCOc1ccc(-c2c(C(=O)N/N=C/c3ccc(C)cc3)nnn2-c2nonc2N)cc1` gave NSD2 inh -1.5, PfHsp90 yeast 2 -1.3, Wnt act 0.9, Glyco luc inh 3.2 and TRPM1 prom inh 5.7.
Screening Cc1cccn2c1nc(=S)n2C(=O)c1ccco1 returned NSD2 inh -1.9, PfHsp90 yeast 2 -15.6, Wnt act 71.8*, MITF act 60.8, Glyco luc inh -1.4 and TRPM1 prom inh -51.5.
For COc1ccc2c(c1)c(/C=N/Nc1nc3ccccc3[nH]1)c(C)n2C the results were NSD2 inh 2.8, PfHsp90 yeast 2 13.8, Wnt act 56.8*, Glyco luc inh -7.2 and TRPM1 prom inh 4.5.
`COc1ccc(NC(=S)c2ccncc2)cc1` gave NSD2 inh -2.5, PfHsp90 yeast 2 9.5, Wnt act 8.6, MITF act -6.7, Glyco luc inh -1.7 and TRPM1 prom inh 6.2.
For CC(=O)N1CCN(C2=Nc3ccccc3Sc3ccccc32)CC1 the results were NSD2 inh 5.0.
For CCCS(=O)(=O)N1CCCC(C(=O)Oc2ccc(OC)cc2)C1 (stereo not given) the results were NSD2 inh -1.3, PfHsp90 yeast 2 15.1, Wnt act 0.2, MITF act 8.9, Glyco luc inh -1.1 and TRPM1 prom inh 0.2.
Cc1cc(C)n2c(Nc3ccc4c(c3)OCCO4)c(-c3ccccc3)nc2n1 was read as NSD2 inh 11.8, PfHsp90 yeast 2 32.4, Wnt act 40.9*, Glyco luc inh -2.0 and TRPM1 prom inh 2.7.
O=[N+]([O-])c1ccccc1NCCNc1ncc(C(F)(F)F)cc1Cl was read as NSD2 inh -2.5, PfHsp90 yeast 2 2.6, MITF act 37.7, Glyco luc inh 1.1 and TRPM1 prom inh -36.2.
`COc1ccccc1N1C(=N)S/C(=C\c2ccc(-c3ccccc3C(=O)O)o2)C1=O` gave NSD2 inh 0.8, PfHsp90 yeast 2 9.5, Wnt act -2.6, MITF act -27.1, Glyco luc inh 1.8 and TRPM1 prom inh 24.2.
For CSc1ccccc1NC(=O)c1cc2ncc(Br)cn2n1 the results were NSD2 inh 7.8, PfHsp90 yeast 2 -35.1, Wnt act 34.7*, MITF act 72.8, Glyco luc inh 0.0 and TRPM1 prom inh -71.2.
COc1ccc(OC)c(NC(=O)CCNC(=O)c2ccco2)c1 was read as NSD2 inh -8.5, PfHsp90 yeast 2 -11.5, Wnt act -1.0, MITF act -9.5, Glyco luc inh 0.8 and TRPM1 prom inh 9.8.
Screening COCCNC(=O)/C(C#N)=C/c1cc(Br)c(O)c(OC)c1 returned NSD2 inh -3.9, PfHsp90 yeast 2 3.5, Wnt act -0.9, MITF act -3.9, Glyco luc inh 3.1 and TRPM1 prom inh 6.5.
`O=[N+]([O-])c1cccnc1NCCNc1ncc(C(F)(F)F)cc1Cl` gave NSD2 inh -0.1, PfHsp90 yeast 2 0.1, MITF act 101.3*, Glyco luc inh -1.0 and TRPM1 prom inh -95.7.
Cc1ccc(C2=NOC(=O)/C2=C\C=C\c2ccccc2)cc1 was read as NSD2 inh -0.5, PfHsp90 yeast 2 -5.1, Wnt act 0.5, MITF act -93.8, Glyco luc inh 20.5 and TRPM1 prom inh 95.6*.
CSc1cccc(NC(=S)N2CCC(N(C)C3CCCCC3C)CC2)c1 (stereo not given) was read as NSD2 inh 6.0, PfHsp90 yeast 2 -11.6, Wnt act -3.7, MITF act 13.7, Glyco luc inh -4.2 and TRPM1 prom inh -11.6.
Cc1ccc(C(=O)c2no[n+]([O-])c2C(=O)c2ccc(C)cc2)cc1 was read as PfHsp90 yeast 2 128.1*, Wnt act 4.0, MITF act -75.3, Glyco luc inh 9.7 and TRPM1 prom inh 79.1*.
Screening CCCCCCCCN1C(=O)[C@@H](CC(=O)NCc2cccc3ccccc23)C[C@@]2(C(=O)OC)C1=C[C@H](C(C)(C)C)O[C@@H]2C returned NSD2 inh -0.6 and Wnt act -24.1.
Screening COc1ccccc1/C=N/NC(=O)c1cccc(OC(F)(F)C(F)F)c1 returned NSD2 inh -2.7, PfHsp90 yeast 2 -89.0, Wnt act -0.7, MITF act -2.6, Glyco luc inh 0.9 and TRPM1 prom inh 0.8.
`COc1ccc(-n2c(COc3ccc(Cl)cc3)nnc2SCc2nc3ccccc3[nH]2)cc1` gave NSD2 inh 1.5.
N/C(=N\OC(=O)CC1CCCCC1)c1ccccn1 was read as NSD2 inh -1.7, PfHsp90 yeast 2 -14.4, MITF act 87.5*, Glyco luc inh -0.5 and TRPM1 prom inh -87.1.

Source: PubChem (Broad Institute)
